Experimental findings from ChEMBL document CHEMBL3988442, “University of Dundee, Small-Polar-MMV Screening Library” (2021) are described below.

Screen size: about 48,000 compounds; about 13,000 (27%) showed an effect of 50% or more. This is one part of the list.

The subject of this assay is Wolbachia pipientis. Briefly: Anti-Wolbachia Cell-Based Screen. Type of assay: functional. On the set-up: scale not given: in the data most compounds retested in dose-response had high values. The conditions noted are these: 5 µM.
`CN1CCC(NC(=O)Nc2ccc(Br)c(F)c2)C1=O` (centres undefined): the “Percent Effect” value is recorded as 3.385%.
Turning to `Cc1cnn(CC2CCCCN2Cc2nnc(-c3ccco3)o2)c1` (centres undefined), the “Percent Effect” value is 2.932%.
With `Cc1c[nH]nc1C1CCCN(C(=O)c2c(C)noc2C)C1` (centres undefined), the “Percent Effect” value is given as 107%.
For `O=C(Cn1cc(Cl)cn1)N1CCNC1=O`, the “Percent Effect” value came out at 95.03%.
Turning to `CCCN(C(=O)c1csnn1)C1CCCN(Cc2ccccc2)C1` (centres undefined), the “Percent Effect” value is recorded as 2.292%.
Turning to `CCN1Cc2ccccc2CC2(CCN(C(=O)N(C)C)CC2)C1=O`, the “Percent Effect” value amounted to 108.4%.
Then `Cn1ccnc1CN1CCC(c2ccnc(-c3cccc(O)c3)c2)C1` (centres undefined), with 8.376%; and `CCN(CC(=O)NC(C)C)S(=O)(=O)N1CCC(C)C1` (centres undefined), with 1.094%; and `c1cncc(-n2cnnc2CC2CCNCC2)c1`, with -4.344%.
Then `Cc1ccc(N2CCCC(NCc3cccc4c3OCCO4)C2)nn1` (centres undefined), with 17.19%.
The value for `CCOCC1c2c(ncn2C)CCN1C(=O)c1cnc(C)cn1.O=C(O)C(F)(F)F` (centres undefined) was 107%; that for `COc1cccc(N2CC3(CCN(Cc4nccn4C)C3)CC2=O)c1.O=C(O)C(F)(F)F` (centres undefined) was 13.06%.
Consider `COCCC(=O)N1CCC(Nc2ncc(Br)cn2)CC1`, for which the “Percent Effect” value is reported as -2.915%.
The value for `CN(C)c1ncc(CNC(=O)Nc2ccc(C(F)(F)F)cc2)n1C` was 20.28%; that for `Cc1csc2c(=O)n(CCSc3cnn[nH]3)cnc12` was 116%.
Regarding `Cn1ccc(C(=O)NCc2ccccc2Cn2ccnc2)cc1=O`, the “Percent Effect” value is on record as -5.249%.
The value for `Cc1ncc(-c2ccnc(NC3CC3)n2)c(-c2cccnc2)n1` was 88.62%; that for `Cc1ccccc1CN1CCCN(C2CCOC2=O)CC1` (centres undefined) was 1.458%.
For the molecule `COc1ccc(NC(=O)Cc2c(C)nc3c(c2C)c(=O)[nH]n3C)cn1`, the “Percent Effect” value is given as 22.04%.
The value for `Cc1ccc2c(c1C)OCC2NCc1cccc(C#N)c1` (centres undefined) was -16%.
Then `Cc1cccc(NC(=O)CN(C)C(=O)c2ccc(OC(C)C)nc2)n1`, with 4.087%; and `Nc1ncnc2nc(C3CCN(C(=O)Cc4ccc(F)cc4)C3)ccc12` (centres undefined), with 118.1%; and `COc1ccc(NC(=O)Cn2nc(C)c(C)cc2=O)cc1`, with -2.265%.
As to `CC(C)Cc1noc(CN2CCN(c3nccs3)CC2)n1`, the “Percent Effect” value is on record as -10.34%.
The value for `COc1ccc(NC(=O)N2CCC(c3noc(C)n3)CC2)cc1C` was -0.09079%; that for `CCc1ccc(C(=O)O)cc1S(=O)(=O)Nc1c(C)ccn(C)c1=O` was 6.747%; that for `CCCN(CC(F)F)C(=O)CCc1c(C)nc2cc(O)nn2c1C` was 131.4%.
The value for `Cc1nc(-c2ccc(S(=O)(=O)N3CCSCC3)cc2)co1` was -2.351%; that for `CC(C)c1nc(CC(=O)N2CCCC(n3cncn3)C2)cs1` (centres undefined) was -6.104%.
The value for `C[C@H]1C[C@@H]2CCN(C(=O)c3ccncn3)C[C@H]2O1` was 15.39%.
On to `Cc1cnc(C(=O)N2C[C@@H]3[C@@H](C2)OCC(=O)N3CC2CCCC2)cn1`, for which the “Percent Effect” value stood at 9.694%.
The value for `CCOc1ccc(S(=O)(=O)NCCCc2ccc(N(C)C)cc2)cc1C` was 28.94%; that for `CC(C)(C)CC(=O)N1CSCC1C(=O)NCc1cccc(C#N)c1` (centres undefined) was -25.6%; that for `Cc1cccc(CN2C[C@@H]3COC[C@]3(CNC(=O)N3CCCC3)C2)n1.O=C(O)C(F)(F)F.O=C(O)C(F)(F)F` was 5.948%.
As to `CN(C)CCn1c2c(ccc1=O)CCN(Cc1ccncc1)CC2`, the “Percent Effect” value is 102%.
Turning to `CN(C)CCN1C[C@@H]2CN(C(=O)C3CCOC3)C[C@@H]2C1=O.O=C(O)C(F)(F)F` (some centres undefined), the “Percent Effect” value is -5.233%.
Take `COc1cc(C(=O)N2CCCS2(=O)=O)ccc1C`: the “Percent Effect” value was -0.1842%.
Take `Cc1noc([C@@]23CCO[C@@H]2CCN(C(=O)CCC(C)C)C3)n1`: the “Percent Effect” value was 4.63%.
On to `COCCN(C(=O)c1ccn(-c2ccc(OC)cc2)n1)C(C)C(N)=O` (centres undefined), for which the “Percent Effect” value was 143%.
Then `CCOCCn1nc(C)cc1C(=O)N1CCCC[C@H](N(C)C)C1`, with -3.082%.
For the molecule `CCO[C@@H]1CO[C@@]2(CCCN(C(=O)c3ccc(OC)c(F)c3)C2)C1`, the “Percent Effect” value turned out to be -6.158%.
Consider `CN1Cc2nnc(C3CCOCC3)n2C(Cc2c[nH]cn2)C1` (centres undefined), for which the “Percent Effect” value was -4.297%.
For the molecule `OC1(c2cn(CC3CCN(C4CCSC4)CC3)nn2)CCCC1` (centres undefined), the “Percent Effect” value is reported as -24.22%.
For `O=C(O)c1cc(-c2ccoc2)cc(S(=O)(=O)N2CCSCC2)c1`, the “Percent Effect” value is 11.83%.
With `Cc1cnc(CN2CCC(N(C)Cc3noc(C4CC4)n3)C2)o1` (centres undefined), the “Percent Effect” value was 113%.
Then `Cc1ccc(CN2CCc3ncnc(-c4ccoc4)c3CC2)o1.O=C(O)C(F)(F)F`, with 105.9%.
The value for `CS(=O)(=O)NC1CC2(CCN(CC3CC3)CC2)Oc2ccccc21.O=C(O)C(F)(F)F` (centres undefined) was 88.61%.
Then `COCCN(C)C[C@@H]1CN(C(=O)c2ccc(OC)c(F)c2)C[C@@H]1CO`, with 94.27%; and `C/C=C(\C)CN1C[C@H](NC(=O)c2cnc(O)cn2)C[C@H]1C(=O)NCC`, with -10.14%.
For the molecule `Cc1ccc(C(C(=O)N(C)CCc2cn[nH]c2)N(C)C)cc1` (centres undefined), the “Percent Effect” value is 3.285%.
As for `Cc1nnc(C2Cc3ccccc3CN2Cc2c(C)noc2C)o1` (centres undefined), the “Percent Effect” value worked out at 100.9%.
The value for `Cc1cc(N2CCC(Cc3cnccn3)C2)ncn1` (centres undefined) was 100.8%.
For the molecule `Cc1nnc(NC(=O)N2CCCN(C3CCCC3)CC2)s1`, the “Percent Effect” value was -2.14%.
For the molecule `CCC1CCCCCN1C(=O)c1cc(C#N)c(SC)[nH]c1=O` (centres undefined), the “Percent Effect” value came to 95.93%.
Take `CC(C)CCc1cc(C(=O)O)nc2[nH]c(=O)[nH]c(=O)c12`: the “Percent Effect” value is 107.7%.
As to `O=C(CCn1c(=O)oc2ccccc21)NCC(O)c1ccc(F)c(F)c1` (centres undefined), the “Percent Effect” value was found to be 132.5%.
The value for `COCC(=O)NC1CCCN(c2ccc(C)cc2)C1=O` (centres undefined) was 11.31%; that for `CCOCC1CCN(C(=O)Nc2ccc(-c3csnn3)cc2)C1` (centres undefined) was -10.06%; that for `CCC1CCCCN1C(=O)Cn1nc(-c2ccc(C)s2)cc(N)c1=O` (centres undefined) was 132.6%.
Then `c1cnc(Nc2cncc(C3CCCN(c4cnccn4)C3)n2)nc1` (centres undefined), with 136.5%; and `CC(C)OC(=O)CN1N=C(C(=O)N2CCCC2)S(=O)(=O)c2ccccc21`, with 15.65%.
Then `COc1ccccc1[C@@H]1CN(Cc2csc(C(C)=O)c2)C[C@H]1C(=O)O`, with -15.68%; and `CC1(C)CNC(=O)c2nc(CCCN3CCCC3)[nH]c2C1`, with -5.112%; and `COc1ccc(CNC(=O)CCN2CCOC(C(F)(F)F)C2)cc1` (centres undefined), with -3.399%.
As to `CN1CCC(N2CCOC[C@H]2c2nc(C(C)(C)C)c[nH]2)CC1`, the “Percent Effect” value is -19.67%.
The value for `Cn1cc(CN2C[C@H](N3CCOCC3)[C@@H]3OCCC[C@@H]32)cn1.O=C(O)C(F)(F)F.O=C(O)C(F)(F)F` was 9.025%.
In the case of `Cc1n[nH]c(=O)c2c(NC(=O)CN3CCCC(C(F)(F)F)C3)oc(C)c12` (centres undefined), the “Percent Effect” value is reported as 17.73%.
With `Cc1nc([C@@H]2C[C@@H]3CCN(C(=O)Cc4ccsc4)C[C@H]3O2)no1`, the “Percent Effect” value was -14.45%.
For the molecule `CCC(CO)N(Cc1ccsc1)Cc1cccc(O)c1` (centres undefined), the “Percent Effect” value worked out at 4.07%.
Then `CC(C)(O)CN1CCN(C(=O)COCC2CC2)CC1`, with 6.995%; and `O=C(c1ccno1)N1CCC2(CC(=O)N(c3ccc4c(c3)OCO4)C2)C1` (centres undefined), with -9.598%; and `Cc1nn(C)c(C)c1C1CCCN1c1ncnc2c1CCC2` (centres undefined), with 10.31%.
For the molecule `CCn1nc(C)cc1C(=O)N1CCOc2ccc(OC)cc21`, the “Percent Effect” value is on record as 4.6%.
For the molecule `CCc1ccc2nc(C)cc(C(=O)NC3CCCCNC3=O)c2c1` (centres undefined), the “Percent Effect” value worked out at -55.41%.
For `COc1cccc2c1OCC(NCc1cnn(-c3ccccc3F)c1)C2` (centres undefined), the “Percent Effect” value is given as -11.75%.
For `COc1ccc(OC)c(C2CCN(C3CCN(C(C)=O)CC3)C2)c1` (centres undefined), the “Percent Effect” value is listed as -1.425%.
The value for `COc1ccc(CN2CCCC2)cc1Oc1ccc2c(c1)CC(CN)O2` (centres undefined) was -16.95%; that for `CCc1ccc(CN(C)C(=O)C2CC(=O)N(c3cccc(O)c3)C2)nc1` (centres undefined) was -3.145%; that for `c1cnc(N2CCN(Cn3nccc3-c3cccnc3)CC2)nc1` was 3.122%.
On to `COCCCN1CCCC(c2nccn2CC2CCC2)C1` (centres undefined), for which the “Percent Effect” value was 85.63%.
As to `CC(C)Nc1nc(N2CCCC2)nc2c1CN(C)CC2`, the “Percent Effect” value worked out at 109%.
As for `CC(=O)N1CC[C@@H]2CN(Cc3ccncc3)S(=O)(=O)[C@@H]2CC1.O=C(O)C(F)(F)F`, the “Percent Effect” value is listed as -10.18%.
Then `O=C(Cc1ccccc1)NCCNS(=O)(=O)C1CCCCC1`, with 110.7%.
With `N#Cc1cccc(CN2CCN(C(=O)C3CCC3)[C@@H]3CS(=O)(=O)C[C@@H]32)c1`, the “Percent Effect” value is listed as 2.28%.
Then `CN(C)C(=O)N1C[C@@H]2CC[C@H](C1)N(C/C=C/c1ccc(F)cc1)C2`, with 7.662%; and `c1cn(-c2ccc(CN3CCCC3)cc2)c(-c2cc3n(n2)CCNC3)n1`, with 4.696%; and `CCOc1ccc(CNCCCn2ccnc2)cc1OC`, with -15.55%.
Regarding `COCCN1CCC(CNC(=O)Nc2ccc(SC(F)(F)F)cc2)C1` (centres undefined), the “Percent Effect” value was -1.712%.
Then `Cc1cc(C)c2c(N(C)CC3CCN(CC(C)C)C3)ncnc2n1` (centres undefined), with 16%; and `Cc1noc(CN(C)c2nc(-c3ccco3)nc3c2CCN(C)CC3)n1`, with 89.77%; and `Cc1nccc(-c2ccccc2)c1C(=O)N1CCC2(CCCO2)CC1`, with -10.01%.
The value for `CCOC(=O)[C@]12CCCN(Cc3nccs3)C[C@H]1CN(S(C)(=O)=O)C2.O=C(O)C(F)(F)F` was -4.113%.
On to `CCOC1CCCN(C(=O)c2sccc2-n2cnnn2)C1` (centres undefined), for which the “Percent Effect” value is given as -3.669%.
Then `O=C(c1ccc(Cl)o1)N1CCCN(Cc2cscn2)CC1`, with 4.253%.
The value for `c1ncc2c(n1)CN(Cc1cn3ccsc3n1)CC2` was -19.58%; that for `Cc1ccccc1-c1noc(CN2CC(n3cccn3)C2)n1` was 17.98%; that for `COCCCN(C)C(=O)c1nnn(-c2ccccc2Cl)c1C` was -5.685%.
Consider `O=C1CC[C@H]2CN(C3CCOCC3)CC[C@H]2N1CCC1=CCCCC1`, for which the “Percent Effect” value is 14.62%.
`CSc1ccccc1C(=O)N1CCN(C)C2(CCC(=O)N(C)CC2)C1` (centres undefined): the “Percent Effect” value came out at 119%.
